Assay results taken from PubChem BioAssay.
Calls of active or inactive are those of the source.

Assays:
[1] = binders of probe aFSTL3 on microarray, primary screen, stem cell growth factor project, biochemical, small-molecule microarray, fluorescence 635/667 (AID 1064); details: higher = more signal;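 note: measures binding of the biotinylated anti-FSTL3 antibody to printed compounds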
[2] = binders from COS7 lysate, DM2A8 probe, primary screen, torsin A project, cell lysate, small-molecule microarray, fluorescence 635/667 (AID 1065); details: higher = more signal, COS7 lysate expressing mutant human TOR1A
[3] = binders of probe aFGF2 on microarray, primary screen, stem cell growth factor project, biochemical, small-molecule microarray, fluorescence 635/667 (AID 1067); details: higher = more signal;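 note: measures binding of biotinylated aFGF2 protein to printed compounds on slides; z-score merges feature fluorescence and signal-to-noise across triplicate slides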
[4] = binders of probe aFGF10 on microarray, primary screen, stem cell growth factor project, biochemical, small-molecule microarray, fluorescence 635/667 (AID 1071); details: higher = more signal;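 note: score merges 667 nm spot intensity and signal to noise from triplicate slides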
[5] = target: Neurogenic locus notch homolog protein 2 (Homo sapiens) (UniProt Q04721); test: Notch2 binders on small-molecule microarrays, primary screen, biochemical, small-molecule microarray, 635 nm fluorescence, stem cell growth factors (AID 1073); details: Notch2 binding, higher = more signal
[6] = target: Pro-neuregulin-1, membrane-bound isoform (Homo sapiens) (UniProt Q02297); test: NRG1 binders on small-molecule microarrays, primary screen, psychiatric disease protein project, biochemical, small-molecule microarray, fluorescence 635/667 (AID 1075); details: NRG1 binding, 635 nm fluorescence, higher = more signal;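 note: score combines 667 nm spot fluorescence with signal to noise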
[7] = tested on: Neuregulin-1 EGF-like domain; test: binders of neuregulin-1 EGF-like domain, primary screen, biochemical, small-molecule microarray, 635 nm fluorescence (AID 1081); details: small-molecule microarray binding, higher = more signal;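 note: binding of the protein to compounds printed on small-molecule microarray slides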
[8] = FRG1 promoter luciferase signal modulators, primary screen, FRG1 inhibition for FSHD, cell-based, C2C12 myotubes, firefly/Renilla luciferase, luminescence (AID 1084); details: higher = more signal, called active from +8 up or from −8 down
[9] = binders of probe aFST on microarray, primary screen, stem cell growth factor project, biochemical, small-molecule microarray, fluorescence 635/667 (AID 1086); details: higher = more signal;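 note: score merges 667 nm fluorescence with signal-to-noise of each printed compound spot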
[10] = binders of probe aHhip on microarray, primary screen, stem cell growth factor project, biochemical, small-molecule microarray, fluorescence 635/667 (AID 1087); details: higher = more signal;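 note: score merges spot fluorescence at 667nm with spot signal to noise ratio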
[11] = tested on: PRMT1 (protein arginine N-methyltransferase 1); test: PRMT1 binders on small-molecule microarrays, primary screen, biochemical, small-molecule microarray, 635 nm fluorescence (AID 1088); details: small-molecule microarray binding, higher = more signal;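 note: binding of Prmt1 protein to compounds spotted on small-molecule microarray slides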
[12] = yeast growth modulation, basal conditions, primary screen, YJM789 clinical isolate, OD600, 24 h (AID 1089);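 note: growth of clinical yeast isolate S. cerevisiae YJM 789 seeded 1000 cells per well; test concentration not given here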; details: S. cerevisiae YJM789 growth, higher = more signal, called active from +8 up or from −8 down
[13] = fission yeast growth modulation, primary screen, strain 972, OD600, 24 h, no modulator (AID 1090);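 note: basal condition with compound alone and no growth modifier present; test concentration not given here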; details: S. pombe 972 growth, higher = more signal, called active from +8 up or from −8 down
[14] = S. cerevisiae growth modulation with rapamycin, primary screen, strain BY4716, OD600, 96 h (AID 1091); details: higher = more signal, called active from +8 up or from −8 down; note: test concentration not given here
[15] = target: Torsin-1A-interacting protein 2 (Homo sapiens) (UniProt Q8NFQ8); test: LULL1 binders on small-molecule microarray, primary screen, cell lysate, human LULL1 lysate, 635/667 nm fluorescence (AID 1092); details: hLULL1 lysate binding, 635 nm fluorescence, higher = more signal;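 note: probe is lysate of COS7 cells overexpressing human LULL1; score merges per-feature 667 nm fluorescence with signal-to-noise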
[16] = E. coli growth modulation, two-sided OD650, primary screen, E. coli filamentation project, strain DRC41, 24 h (AID 1093); details: OD650, 24 h, higher = more signal, called active from +8 up or from −8 down;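 note: MC1000 strain lacking acrAB efflux and sulA so SOS filamentation is blocked; test concentration not given here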
[17] = small-molecule microarray binders of probe aLefty2, primary screen, biochemical, biotinylated probe, 635/667 nm fluorescence (AID 1094); details: higher = more signal;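 note: score merges spot fluorescence near 667 nm with spot signal-to-noise ratio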
[18] = tested on: Noggin (protein binding on small-molecule microarray); test: Noggin binders on small-molecule microarray, primary screen, biochemical, 635/667 nm fluorescence (AID 1095); details: 635 nm fluorescence, higher = more signal;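 note: score merges 667 nm feature fluorescence with signal to noise over triplicate slides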
[19] = target: Neurogenic locus notch homolog protein 3 (Homo sapiens) (UniProt Q9UM47); test: NOTCH3 binders on small-molecule microarray, primary screen, biochemical, 635/667 nm fluorescence (AID 1096); details: NOTCH3 binding, 635 nm fluorescence, higher = more signal
[20] = small-molecule microarray binders of probe aEGFR, primary screen, biochemical, biotinylated probe, 635/667 nm fluorescence (AID 1097); details: higher = more signal;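 note: probe is a biotinylated anti-EGFR antibody binding compounds printed on slides; score combines fluorescence near 667 nm and signal to noise of each spot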

Neurogenic locus notch homolog protein 3 (Homo sapiens), sequence (Q9UM47 whole entry, looked up): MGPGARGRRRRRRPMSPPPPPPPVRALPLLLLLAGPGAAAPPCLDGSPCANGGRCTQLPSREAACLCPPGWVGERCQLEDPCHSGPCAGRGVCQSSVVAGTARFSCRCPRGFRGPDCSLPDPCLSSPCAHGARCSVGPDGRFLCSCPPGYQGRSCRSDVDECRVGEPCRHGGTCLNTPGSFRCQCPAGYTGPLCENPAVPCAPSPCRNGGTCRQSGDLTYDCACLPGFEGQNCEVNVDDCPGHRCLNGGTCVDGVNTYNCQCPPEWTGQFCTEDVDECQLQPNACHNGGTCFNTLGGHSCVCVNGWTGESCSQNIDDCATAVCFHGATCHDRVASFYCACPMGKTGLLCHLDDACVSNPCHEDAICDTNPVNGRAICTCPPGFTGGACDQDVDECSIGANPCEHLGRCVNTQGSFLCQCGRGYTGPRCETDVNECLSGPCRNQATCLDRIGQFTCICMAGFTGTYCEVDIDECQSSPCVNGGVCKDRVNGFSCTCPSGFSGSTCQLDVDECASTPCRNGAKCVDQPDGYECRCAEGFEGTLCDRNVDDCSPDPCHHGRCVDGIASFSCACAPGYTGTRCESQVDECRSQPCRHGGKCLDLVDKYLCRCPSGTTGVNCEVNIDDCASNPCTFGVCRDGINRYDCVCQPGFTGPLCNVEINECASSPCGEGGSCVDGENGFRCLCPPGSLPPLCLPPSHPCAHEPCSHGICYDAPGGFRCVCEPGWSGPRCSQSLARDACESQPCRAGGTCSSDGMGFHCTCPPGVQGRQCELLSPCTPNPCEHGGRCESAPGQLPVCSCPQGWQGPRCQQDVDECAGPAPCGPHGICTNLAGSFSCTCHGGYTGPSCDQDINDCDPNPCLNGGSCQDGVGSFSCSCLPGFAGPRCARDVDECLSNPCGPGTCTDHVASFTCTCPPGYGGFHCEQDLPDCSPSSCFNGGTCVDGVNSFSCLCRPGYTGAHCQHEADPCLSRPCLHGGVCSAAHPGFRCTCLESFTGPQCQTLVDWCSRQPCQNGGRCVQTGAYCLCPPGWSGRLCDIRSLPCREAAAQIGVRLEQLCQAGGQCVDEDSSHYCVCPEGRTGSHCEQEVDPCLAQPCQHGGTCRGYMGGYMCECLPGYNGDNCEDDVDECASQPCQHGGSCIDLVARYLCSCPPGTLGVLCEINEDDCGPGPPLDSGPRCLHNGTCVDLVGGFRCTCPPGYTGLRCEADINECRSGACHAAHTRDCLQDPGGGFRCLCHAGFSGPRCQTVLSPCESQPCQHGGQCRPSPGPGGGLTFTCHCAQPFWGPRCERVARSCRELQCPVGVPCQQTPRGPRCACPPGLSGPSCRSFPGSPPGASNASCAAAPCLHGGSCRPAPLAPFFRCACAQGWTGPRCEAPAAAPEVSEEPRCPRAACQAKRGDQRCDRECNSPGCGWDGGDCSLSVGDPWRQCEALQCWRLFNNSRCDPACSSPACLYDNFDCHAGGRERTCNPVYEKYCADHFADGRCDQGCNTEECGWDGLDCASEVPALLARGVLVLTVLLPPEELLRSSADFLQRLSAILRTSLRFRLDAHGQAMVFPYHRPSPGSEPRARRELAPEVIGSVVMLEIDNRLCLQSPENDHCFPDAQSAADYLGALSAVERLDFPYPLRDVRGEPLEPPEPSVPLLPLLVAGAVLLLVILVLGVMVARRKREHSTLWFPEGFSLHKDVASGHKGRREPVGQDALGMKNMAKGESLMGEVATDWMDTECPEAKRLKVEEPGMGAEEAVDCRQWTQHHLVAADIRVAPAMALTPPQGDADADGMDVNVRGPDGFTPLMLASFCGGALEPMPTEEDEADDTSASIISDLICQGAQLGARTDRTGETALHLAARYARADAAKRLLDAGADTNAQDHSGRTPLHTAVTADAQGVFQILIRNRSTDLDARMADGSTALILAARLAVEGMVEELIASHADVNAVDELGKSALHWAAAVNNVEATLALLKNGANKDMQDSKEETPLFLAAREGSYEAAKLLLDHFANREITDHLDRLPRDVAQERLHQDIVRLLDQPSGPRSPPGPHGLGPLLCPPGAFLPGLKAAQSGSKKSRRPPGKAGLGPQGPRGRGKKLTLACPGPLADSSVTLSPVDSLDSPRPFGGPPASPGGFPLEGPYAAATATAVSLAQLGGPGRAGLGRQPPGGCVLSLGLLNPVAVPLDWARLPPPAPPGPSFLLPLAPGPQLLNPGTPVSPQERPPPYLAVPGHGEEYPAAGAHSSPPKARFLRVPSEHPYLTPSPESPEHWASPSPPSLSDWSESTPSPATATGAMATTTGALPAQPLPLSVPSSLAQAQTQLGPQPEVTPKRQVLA
Torsin-1A-interacting protein 2 (Homo sapiens), sequence (Q8NFQ8 whole entry, looked up): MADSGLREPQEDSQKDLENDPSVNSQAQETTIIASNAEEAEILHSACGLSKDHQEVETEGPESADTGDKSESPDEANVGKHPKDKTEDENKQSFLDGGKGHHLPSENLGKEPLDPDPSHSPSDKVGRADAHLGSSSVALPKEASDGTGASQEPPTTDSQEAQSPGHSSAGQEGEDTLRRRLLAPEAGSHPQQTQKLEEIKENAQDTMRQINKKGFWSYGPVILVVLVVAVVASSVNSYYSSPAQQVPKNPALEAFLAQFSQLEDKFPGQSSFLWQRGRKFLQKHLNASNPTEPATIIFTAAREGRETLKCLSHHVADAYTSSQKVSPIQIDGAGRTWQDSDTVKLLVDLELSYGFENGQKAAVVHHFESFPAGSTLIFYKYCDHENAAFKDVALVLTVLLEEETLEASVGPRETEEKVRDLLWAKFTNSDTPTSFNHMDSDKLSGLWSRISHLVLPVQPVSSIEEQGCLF
Pro-neuregulin-1, membrane-bound isoform (Homo sapiens), sequence (Q02297 whole entry, looked up, the tested form may be a part, canonical isoform): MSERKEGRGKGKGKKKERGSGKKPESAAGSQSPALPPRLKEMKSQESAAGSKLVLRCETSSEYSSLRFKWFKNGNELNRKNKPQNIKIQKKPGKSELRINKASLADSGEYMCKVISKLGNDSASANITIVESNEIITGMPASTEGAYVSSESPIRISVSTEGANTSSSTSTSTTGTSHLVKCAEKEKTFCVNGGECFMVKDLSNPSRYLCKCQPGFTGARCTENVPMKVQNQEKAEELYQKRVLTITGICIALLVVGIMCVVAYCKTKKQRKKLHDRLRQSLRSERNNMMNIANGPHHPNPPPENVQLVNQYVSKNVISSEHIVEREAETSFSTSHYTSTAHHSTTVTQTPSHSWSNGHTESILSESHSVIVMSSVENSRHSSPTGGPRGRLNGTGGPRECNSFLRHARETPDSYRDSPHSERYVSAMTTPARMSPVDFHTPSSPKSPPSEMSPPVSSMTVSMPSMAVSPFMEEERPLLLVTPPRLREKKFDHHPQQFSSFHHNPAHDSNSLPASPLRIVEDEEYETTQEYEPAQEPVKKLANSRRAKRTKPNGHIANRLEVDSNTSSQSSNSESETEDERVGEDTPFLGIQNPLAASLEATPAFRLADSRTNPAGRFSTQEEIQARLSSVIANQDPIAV

SMILES	composite z-score [1]	composite z-score [2]	composite z-score [3]	composite z-score [4]	composite z-score [5]	composite z-score [6]	composite z-score [7]	z-score [8]	composite z-score [9]	composite z-score [10]	composite z-score [11]	z-score [12]	z-score [13]	z-score [14]	composite z-score [15]	z-score [16]	composite z-score [17]	composite z-score [18]	composite z-score [19]	composite z-score [20]
CCOC(=O)NN=C1C[C@@H](O)[C@@H](O)[C@@H]2[C@@H]3C(=O)N(c4ccc(F)cc4F)C(=O)[C@@H]3CC[C@@H]12	-0.333	0.415	-0.0659	0.281	0.493	0.594	-0.0454	-0.248 (inactive)	0.627	0.0139	-0.009	0.517 (inactive)	0.733 (inactive)	-0.0512 (inactive)	0.0129	0.783 (inactive)	-0.0347	0.139	0.578	-0.124
CC(=O)OC[C@H]1O[C@H](CC=NO[C@H](C)c2cn([C@H](CO)Cc3ccccc3)nn2)C=C[C@@H]1OC(C)=O	-0.789	0.379	-0.087	0.541	0.911	1.33	0.711	0.235 (inactive)	0.246	-0.201	1.34	1.36 (inactive)	1.34 (inactive)	1.4 (inactive)	1.06	0.655 (inactive)	-0.0998	0.61	1	0.009
CC(C)CON=C1C[C@@H](O)[C@@H](O)[C@@H]2[C@@H]3C(=O)N(c4ccc(F)cc4F)C(=O)[C@@H]3CC[C@H]12	-0.337	1.29	-0.214	0.269	0.737	0.668	1.23	-0.858 (inactive)	0.803	0.111	1.55	-0.254 (inactive)	-0.59 (inactive)	-0.337 (inactive)	1.63	-0.385 (inactive)	-0.304	0.409	1.08	-0.0512
